Measurements: the supplement of paper PMC6555819

Key:
Assay in all cases: PBM binding z-score (relative to random genomic background probes); higher = stronger binding; sequences stand for … in GC…GCGATTGACAGCGTAGAATGAAGG
[1] = test system: PPARg:RXRa DBDmut IVT, anti-RXR (DBD mutation: RXRa K156A/R161A, NR concentration 270 nM, RXRa partner concentration 90 nM)
Procedure, shortened: (§1)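 Scanned fluorescence from custom Agilent 4×180K protein-binding microarrays was regression-normalized. Binding z-scores use random background probes as reference. Ligand-free nuclear receptor dimers were incubated on the arrays for 1 h and detected with antibodies against each partner (one per run).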

[2] = test system: PPARg:RXRa IVT, anti-PPARg (NR concentration 270 nM, RXRa partner concentration 90 nM)
Procedure, shortened: as §1

[3] = test system: PPARg DBDmut:RXRa IVT, anti-PPARg (DBD mutation: PPARg1 K132A/R137A, NR concentration 270 nM, RXRa partner concentration 90 nM)
Procedure, shortened: as §1

[4] = test system: PPARg DBDmut IVT, anti-PPARg (DBD mutation: PPARg1 K132A/R137A, NR concentration 270 nM)
Procedure, shortened: as §1

[5] = test system: PPARg homodimer (NR concentration 180 nM)
Procedure, shortened: as §1

[6] = test system: PXR:RXRa (NR concentration 270 nM, RXRa partner concentration 90 nM)
Procedure, shortened: as §1

[7] = test system: PXR homodimer (NR concentration 270 nM)
Procedure, shortened: as §1

[8] = test system: RARa:RXR (NR concentration 270 nM, RXRa partner concentration 90 nM)
Procedure, shortened: as §1

[9] = test system: RARa homodimer (NR concentration 270 nM)
Procedure, shortened: as §1

[10] = test system: RARb:RXRa (NR concentration 270 nM, RXRa partner concentration 90 nM)
Procedure, shortened: as §1

Row | Sequence | PBM binding z-score [1] | PBM binding z-score [2] | PBM binding z-score [3] | PBM binding z-score [4] | PBM binding z-score [5] | PBM binding z-score [6] | PBM binding z-score [7] | PBM binding z-score [8] | PBM binding z-score [9] | PBM binding z-score [10]
1 | TATACAGGGTCAAAGGCCAGATTACGAATGTCGA | 2.17 | 4.84 | 2.19 | 3.09 | 2.87 | 4.54 | 0.853 | 6.01 | 1.67 | 4.43
2 | CAGCCTAGGTAAGGGCCAGTATAGGAGGAACGTT | -0.707 | -0.473 | 0.308 | -0.484 | 0.0729 | -0.698 | -0.364 | -0.562 | -0.726 | -0.0366
3 | TCTTGTAGATCAGAGGTTAAGAAAGCCGAAGCCT | 1.58 | 2.04 | 0.138 | 0.179 | 0.818 | 0.951 | -0.359 | 1.48 | -0.453 | 0.915
4 | ATCGAAAGGTCGAAGGTGAATATACCCACCCGAA | 0.205 | 2.75 | 0.488 | 1.25 | 2.07 | 3.5 | 0.328 | 5.15 | 0.699 | 4.04
5 | AGAAAGAGGTTAAGATCAGGGAAACAGAATACAT | 1.12 | 1.52 | 1.97 | 0.819 | 1.02 | 1.37 | 0.655 | 1.89 | 0.728 | 2.4
6 | CAAACTAGGTCACGGGAAGGTCAAAGTCCGCATG | 8.72 | 9.17 | 2.85 | 3.73 | 5.61 | 5.97 | 1.41 | 7.17 | 1.78 | 5.43
7 | TCGAGTAGGTTACCAATGGGGCGTTCAGCTTTCT | 3.2 | 2.46 | -0.504 | -0.846 | 0.122 | -0.176 | -0.801 | 0.167 | -0.443 | 0.773
8 | CGAACCAGGGCATGAGTTGATAGCAAATGCCGAT | 2.9 | 2.29 | -0.69 | 0.106 | 0.228 | -0.0525 | -0.0221 | -0.0885 | -0.263 | 1.02
9 | CCTAGTTGGTCAGGAGGTCAAACACCGGATATGA | 1.54 | 3.02 | 0.223 | 0.259 | 3.46 | 4.59 | 2.21 | 5.06 | 2.09 | 3.76
10 | TCTTGTAGATCAAGAAGGTTAAGAAAGCCTGAGT | 1.65 | 0.53 | -0.357 | 0.523 | 0.323 | 0.858 | 0.332 | 0.941 | 0.353 | 0.732
11 | TCTGCTAGGTCAACGATGGTTAGCTAATCTGCTA | 4.04 | 4.11 | 0.206 | 0.0855 | 0.625 | 1.24 | -0.803 | 2.11 | -0.888 | 4.14
12 | CCGAGTTGGTTATGGGGCATTCAGGCAACGGTGA | 0.136 | 0.993 | -0.435 | -0.836 | 0.998 | 0.00372 | 0.402 | 0.155 | 0.692 | 0.288
13 | CCTGACAGGTGAGAAGGTAACTCAGCCTCGATTA | 1.12 | 0.913 | -0.717 | -0.671 | 0.832 | -0.216 | -0.0629 | 0.621 | -0.07 | 0.751
